RORgamma inh = ROR gamma (mouse) transcription inhibition; Drosophila S2 Gal4-RORgamma UAS-luciferase reporter, 20 h; Potency, µM (doses to about 53.6 µM), without a hit: at the top dose activity change, negative = inhibition, actives largely listed as inhibitors; 310,000 compounds, 5.4% hits; AID 2551; also: % is scaled to controls: 0 for no effect and ±100 for the full control effect; nearly all actives have a fitted effect of over 60% in size
Target sequence (P51450 whole entry, looked up, the tested form may be a part): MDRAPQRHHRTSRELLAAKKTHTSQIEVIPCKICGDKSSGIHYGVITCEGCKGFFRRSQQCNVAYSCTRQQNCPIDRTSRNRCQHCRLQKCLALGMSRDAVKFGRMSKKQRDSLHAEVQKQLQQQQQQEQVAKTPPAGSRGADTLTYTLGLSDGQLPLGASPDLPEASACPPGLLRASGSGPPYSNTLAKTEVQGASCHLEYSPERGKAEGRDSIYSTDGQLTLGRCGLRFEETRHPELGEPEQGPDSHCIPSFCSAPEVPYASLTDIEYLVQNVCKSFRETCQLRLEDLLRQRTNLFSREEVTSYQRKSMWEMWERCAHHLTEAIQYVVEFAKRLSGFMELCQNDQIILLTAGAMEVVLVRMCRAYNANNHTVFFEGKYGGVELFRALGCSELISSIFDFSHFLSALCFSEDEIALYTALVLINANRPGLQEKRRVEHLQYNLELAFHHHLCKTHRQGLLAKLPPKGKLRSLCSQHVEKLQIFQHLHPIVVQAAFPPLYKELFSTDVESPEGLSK
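Stable Schneider cell line, Gal4 DNA-binding domain fused to ROR gamma, UAS-luciferase. Cmpd 1 hr RT → CuSO4 700 uM final → 20 hr RT → luciferase reagent 10 min → luminescence.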
SW480 rereplic = DNA re-replication induction in SW480 cells | SW480 DNA re-replication, Hoechst DNA content imaging, 48 h | Potency, µM (highest dose often 46.1 µM), inactives show at the top dose re-replication activation, actives largely listed as activators | 340,000 compounds, 1.8% hits | AID 624297; also: % of control where 0% means no effect; nearly all actives have a fitted effect of over 55% in size
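250 cells/well; 23 nL cpd via pin tool; 48 hr, 37 C, 5% CO2; Hoechst 40 min; imager read of total nuclear intensity, ex 405/em 500-530 nm.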
VP16 counter = Gal4-VP16 reporter inhibition counter-screen. Drosophila S2 Gal4-VP16 UAS-luciferase, luminescence, 20 h. Potency, µM (series often up to 53.6 µM), for the others: at the highest dose activity, negative = inhibition, actives largely listed as inhibitors. 310,000 compounds, 3.5% hits;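 also: Gal4-VP16 expression switched on by copper sulfate through the metallothionein promoter; % is scaled to controls: 0 for no effect and ±100 for the full control effect; nearly all actives have a fitted effect of over 50% in size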
MCF10A rerep = inducers of DNA re-replication in MCF 10A breast cells | 350,000 compounds, 2.9% hits | Potency, µM (highest dose often 46.1 µM), for inactives: top-dose activity, positive = re-replication, actives largely listed as activators | AID 624296 | MCF 10A DNA re-replication, Hoechst nuclear intensity, 48 h; also: % of control where 0% means no effect; nearly all actives have a fitted effect of over 50% in size
ELG1 DNA repair = blocks ELG1-dependent DNA repair in HEK293T cells. HEK293T ELG1-luciferase reporter, luminescence, 16 h; DNA damage induced by 5-fluorouridine. Potency, µM (series often up to 46.1 µM), without a hit: at the highest dose activity change, negative = inhibition, hits mostly inhibitors. 330,000 compounds, 2.3% hits. AID 504467; also: % is scaled to controls: 0 for no effect and ±100 for the full control effect; nearly all actives have a fitted effect of over 55% in size
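Cells (2,000 per well) received 5-fluorouridine plus test compound or DMSO and were incubated 16 hr at 37 °C, 5% CO2. Luciferase activity was read by luminescence 30 min after ONE-Glo addition; signal suppression marked inhibition of damage-induced ELG1 function.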
Active calls of the source: *; ? = inconclusive; . = not tested or not shown; [ ] = remark or other dose. An excerpt weighted towards active compounds, which were near 10% of everything screened. Calls follow the shape of the dose curve; as a rule, active = well fitted curve in the direction sought with a large enough effect; inconclusive = small, poorly fitted or top-dose-only effect, or another doubt; inactive = no such curve, though single readings can be large; an effect the other way counts as inactive or inconclusive. Potency is read from the fitted curve at half-maximal effect.

SMILES	RORgamma inh	SW480 rereplic	VP16 counter	MCF10A rerep	ELG1 DNA repair
O=C1c2c(Br)c(Br)c(Br)c(Br)c2C(=O)N1c1ccccn1	3%	-22%	?	0.65µM*	-5%
O=C(NCCCc1ccccc1)C1CC1	.	13%	.	-11%	.
CCCCn1c(NCc2ccc(N(C)C)cc2)nc2ccccc21	18%	-2%	13µM*	18%	-25%
C=CCn1c(Cc2nc3ccc(Cl)cc3[nH]2)n[nH]c1=S	?	-7%	-29%	-6%	?
c1cc2c(cc1-c1cnc3n1CCC3)OCCO2	?	1%	?	-5%	?
Cc1c(N=N/C(C(=O)Nc2ccccc2)=C(/O)c2ccccc2)c(=O)n(-c2ccccc2)n1C	?	6.5µM*	3%	-18%	?
O=C1CCC(=O)N1CCSC(=S)N1CCOCC1	11%	-124%	4%	2%	-10%
COc1ccc(/C=N/NC(=S)Nc2ccccc2[N+](=O)[O-])cc1O	5.6µM*	?	3.2µM*	?	?
CC(=O)OCc1ccc2c(c1)OCO2	-7%	.	0%	.	.
O=C1/C(=C/c2cccnc2)SC(=S)N1C1CCS(=O)(=O)C1 (centres undefined)	11µM*	?	?	15µM*	?
CCc1ccc(N/C(N)=N/c2nc(CSc3ccccn3)cc(=O)[nH]2)cc1	-4%	?	-5%	?	23µM*
COc1ccc(OCc2nnc(SC(C)C(=O)Nc3ccc(N4CCOCC4)cc3)n2C)cc1 (centres undefined)	.	-6%	.	0%	.
Cc1ccc2[nH]c3c(c2c1)CN(C(=O)CN1CCCc2ccccc21)CC3	21%[10 µM]	?	6%	23µM*	0%
CCOc1ccccc1OCCCC(=O)Nc1ccc(S(=O)(=O)Nc2cc(C)nc(C)n2)cc1	.	0%	.	-2%	.
Cc1cc(C)c(C(=O)/C=C/c2cccc3ccccc23)c(=O)[nH]1	?	23µM*	13µM*	16µM*	15µM*
Cc1ccc(OCc2ccc(C(=O)NNC(=S)NCC3CCCO3)o2)c([N+](=O)[O-])c1 (centres undefined)	-17%	-3%	1%	-1%	10%
COc1ccc(/C=N/NC(=O)c2[nH]c3ccc(Br)cc3c2-c2ccccc2)cc1	10µM*	1.2µM*	11µM*	0.21µM*	6%
Cc1c(C(=O)N/N=C/c2ccc(N(C)C)cc2)[nH]c2ccc(Cl)cc12	6.3µM*	?	?	15%	4%
COc1ccc(N2CCN(C(=O)CSc3nc(C)cs3)CC2)cc1	.	18µM*	.	0%	-12%
CCOC(=O)c1cc(-c2cccc(C(F)(F)F)c2)nc2nc(SC)[nH]c(=O)c12	?	-7%	?	-3%	?
C[C@@H]1Cc2c(O)c(O)cc(O)c2C(=O)O1	20%	-81%	-4%	-2%	-3%
CCOC(=O)c1ccc(NC(=S)NCCc2ccc(F)cc2)cc1	10µM*	?	?	28%	6%
COc1ccc(NC(=S)N(C(C)C)C2CCN(C(C)C)CC2)cc1Cl	-23%	.	-20%	.	6%
COc1ccc(N2C(=NC(=O)C(C)Oc3ccccc3)SC3CS(=O)(=O)CC32)cc1 (centres undefined)	14%	-3%	15%	2%	8%
Cc1ccc(S(=O)(=O)Nc2ccccc2F)cc1C(=O)NCc1ccco1	.	-1%	.	-3%	2%

Screening results from PubChem.
